Data from PubChem BioAssay (NCI).
About 83,000 compounds went through this panel and 20% of them were active in at least one assay; those are over-represented in the sample as a whole.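 Results are percent growth after 48 hours of single-concentration exposure. 100 means growth as in untreated cells, lower positive values show inhibition; negative values down to -100 show cell death.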 Values without a mark were called inactive. Activity calls are given as the source filed them. How the source made its calls: active means growth percent below 10; inactive means the rest.

What follows are molecules tested on HL-60(TB) leukemia (assay: NCI-60 one-dose screen, 48 h (100 = growth as untreated, 0 = no growth, -100 = all killed)). Conditions: 10 µM unless noted.

Structure (SMILES)	growth
CC1(CO)CCCC1NCCNC1CCCC1(C)CO (stereo unspecified)	95.2%
CCCCCN1CCN(C(CC(=O)c2ccccc2)C(=O)c2ccccc2)CC1 (stereo unspecified)	60.4%
COc1ccc2c3ccnc(C(F)(F)F)c3n(CCCCN)c2c1	53.8%
C=C1C(=O)O[C@H]2[C@H]1CC/C(C(=O)NCCCCCCCCNC(=O)/C1=C/CC[C@@]3(C)O[C@H]3[C@H]3OC(=O)C(=C)[C@@H]3CC1)=C\CC[C@@]1(C)O[C@@H]21	6.59% (active)
COc1cc2c(cc1OC)C(=O)C(CC1CCN(C(=O)Nc3ccc(C)cc3)CC1)C2 (stereo unspecified)	125%
C[C@H]1[C@H]2[C@H]3CC[C@@H]4[C@@]5(C)C/C(=C/c6ccco6)C(=O)C(C)(C)[C@@H]5CC[C@@]4(C)[C@]3(C)CC[C@]23CO[C@]1(C)[C@@H](C(=O)/C=C\c1ccco1)C3	95.8%
COc1ccc(/C=C2\CN(Cc3cn(CCNc4ccnc5cc(Cl)ccc45)nn3)C/C(=C\c3ccc(OC)c(OC)c3)C2=O)cc1OC	-11.3% (active)
Cc1nn(C)c2ncnc(N/N=C/c3cccc(O)c3O)c12	-1.19% (active)
OCCN1CCCN(CCCN2c3ccccc3Sc3ccc(C(F)(F)F)cc32)CC1	45%
C#CC[C@@H]1C[C@]2(C)[C@H]3CC[C@@H]4[C@H]5C(C(=C)C)CC[C@]5(C(=O)NCCCCCCCCN)CC[C@@]4(C)[C@]3(C)CC[C@H]2C(C)(C)[C@H]1OC(C)=O (stereo partly specified)	22%
Cn1cc(-c2nonc2-c2c[nH]c3ccccc23)c2ccccc21	1.04% (active)
CCOC(=O)c1ccc(C(C)(C)C)cc1	90.4%
CC1SC(c2ccc(Cl)cc2)N(CCc2cccs2)C1=O (stereo unspecified)	-3.88% (active)
COc1cc(/C=C2\C=C(c3ccccc3)N(CCc3ccccc3)C2=O)cc(OC)c1OC	80.3%
O=C(/C=C/c1sc(Cl)nc1Cl)c1ccccc1	42.2%
Nc1ncnc2c1c(C(F)(F)F)cn2[C@@H]1O[C@H](CO)[C@@H](O)[C@H]1O	-26.1% (active)
COc1ccc(/C=C/C(=O)c2ccc(NC(=O)CSc3nnc(-c4ccc(OC)c(OC)c4)n3-c3ccccc3)cc2)cc1	54.8%
COc1cc(/C=C/C(=O)c2ccc(Cl)cc2)ccc1OS(=O)(=O)c1ccc(C)cc1	75.2%

Structure (SMILES)	growth
COc1cccc(Nc2nc(SC)nc(-c3cccc([N+](=O)[O-])c3)c2C#N)c1	112%
O=[N+]([O-])c1ccc(-c2cn(-c3ccccc3)c(-c3ccccc3)n2)cc1	87%
CC(=O)N1N=C(c2ccc(F)cc2)CC1c1sc(N(C)Cc2ccccc2)nc1Cl (stereo unspecified)	109%
CC(=O)Oc1csc(N(C(C)=O)c2cccc(C(F)(F)F)c2)n1	107%
O=C(Nc1c(Cl)cccc1Cl)Oc1cccc2cccnc12	-5.41% [100 µM] (active)
CCOC(=O)[C@@H](Cc1ccccc1)NC(=O)c1[nH]c2ccc(Cl)cc2c(=O)c1C	104%
CCOC(=O)CCCn1c(-c2ccccc2)cc(-c2ccccc2)c(C#N)c1=O	77.9%
O=C1CCC(=O)CC1	97.7%
Clc1ccc2c(c1)C[C@H]1C[C@@H](c3cccs3)N2O1	107%
Nc1ccc(-c2cccs2)cc1NC(=O)c1ccc(CCCC(=O)Nc2ccc(C3CC3N)cc2)cc1 (stereo unspecified)	66%
Cc1cc(-c2cc(C)c(O)c(C)c2)cc(C)c1O	63.6%
COCC(=O)Oc1cc(-c2ccc(C)cc2C)c(OC(=O)COC)c(-c2ccc(C)cc2C)c1	36.9%
CC(C)(C)OC(=O)N1C=C/C(=C\Cn2cc(-c3ccccc3)nn2)CC1	75.7%
CC(C)=CCc1cc(O)cc2c1OC(C=C(C)C)C1=C2C(=O)C2=C(C1=O)S(=O)(=O)CCN2 (stereo unspecified)	-31.5% (active)
COc1ccc(N2CCN(CC(=O)N3CCN(c4nnc(-c5ccccc5)c(-c5ccccc5)n4)CC3)CC2)cc1	-36.3% (active)
CCOC(=O)c1cnn(-c2nc(-c3ccc(F)cc3)c(C#N)c(N3CCOCC3)n2)c1N	93.1%
Cc1csc(-c2nnc(Nc3ccc(Oc4ncccc4-c4ccnc(N)n4)cc3)c3ccccc23)c1	12.9%
COc1cnc2c(c1)C(=O)c1c-2n(CCCN2CCNCC2)c(=O)c2cc([N+](=O)[O-])ccc12	-49% (active)
